Some test systems named below: SR leukemia; RPMI-8226 leukemia; OVCAR-5 ovarian; OVCAR-4 ovarian; SK-OV-3 ovarian; IGROV1 ovarian; OVCAR-3 ovarian; HS 578T breast; NCI/ADR-RES ovarian; OVCAR-8 ovarian.
Test in all cases: NCI-60 one-dose screen, 48 h (100 = growth as untreated, 0 = no growth, -100 = all killed)
What all share (conditions): 10 µM

Compounds without any hit were thinned out: in the full panel of roughly 83,000, 20% have a hit.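 In brief: 96-well plates, 48 h treatment, single concentration, percent growth endpoint.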 Unmarked numbers belong to inactive results. Calls of active or inactive are those of the source. The calls were made as follows: active = growth percent below 10; inactive = the rest.

`Cc1cc(C(F)(F)F)ccc1C(=O)Nc1sc2c(c1C#N)CCC(=O)C2`: the growth is -9.8% (active) in the experiment on SR leukemia; 2.68% (active) in the experiment on RPMI-8226 leukemia; -33.3% (active) with OVCAR-5 ovarian; -39.7% (active) in the experiment with OVCAR-4 ovarian; -18.9% (active) in the experiment on SK-OV-3 ovarian; -5.43% (active) in the experiment on IGROV1 ovarian. The growth in the experiment with OVCAR-3 ovarian was -48.2% (active); in the experiment on HS 578T breast, -7.86% (active); with NCI/ADR-RES ovarian it was -24.8% (active).
On to `COc1cc2c(cc1OC)CN(CCCCOc1cc(O)c3c(=O)cc(-c4ccccc4)oc3c1)CC2`, for which the growth was -13.8% (active) in the experiment on SR leukemia; 24.1% in the experiment with RPMI-8226 leukemia; 85.1% in the experiment on OVCAR-8 ovarian; 30% in the experiment on OVCAR-4 ovarian; 74.5% in the experiment on SK-OV-3 ovarian; 95.8% in the experiment on IGROV1 ovarian. The growth is 94.9% with OVCAR-3 ovarian and 57.4% in the experiment with NCI/ADR-RES ovarian.
In the case of `COc1ccc(-c2nc(-c3ccccc3)c(-c3ccccc3)n2-c2ccc(S(=O)(=O)Nc3ncccn3)cc2)cc1OC`, the growth was 68.9% in the experiment with SR leukemia; 60.3% in the experiment on RPMI-8226 leukemia; 82.8% in the experiment on OVCAR-5 ovarian; 87% in the experiment with OVCAR-4 ovarian; 95% in the experiment with SK-OV-3 ovarian; 85.5% in the experiment on IGROV1 ovarian. Further, the figures for the growth in the experiment on OVCAR-3 ovarian, in the experiment on HS 578T breast and in the experiment on NCI/ADR-RES ovarian were 90.1%, 50.9% and 96.7%, respectively.
Turning to `COc1cc(C2CC(c3ccccc3)=Nc3c(N)nc(N)nc3N2)ccc1Oc1nc(Nc2ccc(F)cc2)nc(N(C)C)n1` (stereo unspecified), the growth was 2.83% (active) with SR leukemia; 13.5% with RPMI-8226 leukemia; 85.8% in the experiment with OVCAR-5 ovarian; 35.5% with OVCAR-4 ovarian; 87.2% with SK-OV-3 ovarian; 50.8% in the experiment on IGROV1 ovarian. For the same molecule, the growth is 36.4% with OVCAR-3 ovarian, 48.1% in the experiment on HS 578T breast and 36.8% in the experiment on NCI/ADR-RES ovarian.
As to `Brc1ccc(N/N=C/c2c[nH]c3ccccc23)nc1`, the growth in the experiment on SR leukemia was 2.45% (active); with RPMI-8226 leukemia it was 2.19% (active); in the experiment with OVCAR-5 ovarian it was 45.4%; in the experiment with OVCAR-4 ovarian, 41.5%; in the experiment on SK-OV-3 ovarian, 71%; in the experiment with IGROV1 ovarian it was 1.99% (active). Moreover, the values for the growth in the experiment with OVCAR-3 ovarian, in the experiment with HS 578T breast and in the experiment on NCI/ADR-RES ovarian were 19.5%, 51.7% and 5.81% (active), respectively.
Regarding `N#Cc1c(NC(=O)c2ccc(C(F)(F)F)c(Cl)c2)sc2c1CCC(=O)C2`, the growth in the experiment on SR leukemia was -11.8% (active); with RPMI-8226 leukemia, 0.426% (active); in the experiment on OVCAR-8 ovarian, -34% (active); in the experiment on OVCAR-4 ovarian it was -21.1% (active); with SK-OV-3 ovarian it was -30.1% (active); with IGROV1 ovarian it was -35.3% (active). The growth in the experiment with OVCAR-3 ovarian is -57% (active); in the experiment with HS 578T breast it was -26% (active); in the experiment on NCI/ADR-RES ovarian, -48.9% (active).
As for `Nc1nc(-c2ccccc2)cs1`, the growth with SR leukemia was 30%; in the experiment on RPMI-8226 leukemia, 34.6%; in the experiment on OVCAR-5 ovarian it was 83.5%; in the experiment on OVCAR-4 ovarian, 59.4%; with SK-OV-3 ovarian it was 82.5%; in the experiment with IGROV1 ovarian, 63.7%. Besides, the results for the growth in the experiment on OVCAR-3 ovarian, with HS 578T breast and with NCI/ADR-RES ovarian were 44.6%, 55.8% and 28.5%, respectively.
On to `C=C1CCC2C3(C)COC(c4cc(F)cc(F)c4)OC3CCC2(C)C1C/C=C1/C(=O)OCC1O` (stereo unspecified), for which the growth was 7.75% (active) in the experiment on SR leukemia; 14.1% with RPMI-8226 leukemia; -83.1% (active) in the experiment on OVCAR-8 ovarian; -11% (active) in the experiment on OVCAR-4 ovarian; 25% in the experiment on SK-OV-3 ovarian; -49.8% (active) in the experiment with IGROV1 ovarian. Further, the growth is -76.9% (active) in the experiment with OVCAR-3 ovarian, -24.1% (active) in the experiment with HS 578T breast and -11.1% (active) with NCI/ADR-RES ovarian.
Take `N#Cc1ccc(-c2nn(-c3ccc(C(=O)O)cc3)cc2CNc2cc(Cl)cc(Cl)c2)cc1`: the growth was 36.5% with SR leukemia; 21.6% with RPMI-8226 leukemia; 84% with OVCAR-5 ovarian; 65.4% with OVCAR-4 ovarian; 126% with SK-OV-3 ovarian; 52.5% in the experiment with IGROV1 ovarian. Besides, the growth in the experiment with OVCAR-3 ovarian was 45.7%; in the experiment on HS 578T breast, 50.2%; in the experiment with NCI/ADR-RES ovarian, 17.2%.
For the molecule `CC(=O)c1cc(C(=O)N2c3ccccc3Sc3ccccc32)n2ccc(C)cc12`, the growth is 6.72% (active) with SR leukemia; 19.8% in the experiment on RPMI-8226 leukemia; 66.8% with OVCAR-5 ovarian; 51.7% in the experiment on OVCAR-4 ovarian; 99.8% with SK-OV-3 ovarian; 37.1% in the experiment on IGROV1 ovarian. The growth in the experiment with OVCAR-3 ovarian is 58%; in the experiment with HS 578T breast it was 53.7%; in the experiment with NCI/ADR-RES ovarian, 18.4%.
`O=C1CCC(N2Cc3cc(CC(=O)Nc4ccc(N5CCCCC5)cc4)ccc3C2=O)C(=O)N1` (stereo unspecified): the growth in the experiment on SR leukemia was 77.2%; with RPMI-8226 leukemia, 66.4%; with OVCAR-5 ovarian, 70.5%; in the experiment on OVCAR-4 ovarian, 31.1%; with SK-OV-3 ovarian, 61%; in the experiment with IGROV1 ovarian, 31.8%. Moreover, the growth with OVCAR-3 ovarian is 53.9%; in the experiment with HS 578T breast, 27.4%.
Turning to `O=c1[nH]c2ccccc2cc1CSc1ccc(Nc2nccc(-c3ccc4c(c3)OCO4)n2)cc1`, the growth in the experiment with SR leukemia is 81.7%; in the experiment on RPMI-8226 leukemia it was 81.3%; in the experiment on OVCAR-5 ovarian it was 98.3%; with OVCAR-4 ovarian, 27%; with SK-OV-3 ovarian it was 116%; with IGROV1 ovarian it was 103%. Also, the growth in the experiment on OVCAR-3 ovarian was 50.7%; with HS 578T breast, 41.3%; in the experiment with NCI/ADR-RES ovarian, 83.7%.
Consider `O=c1[nH]c2ccccc2cc1CSc1ccc(Nc2nccc(-c3ccc(C(F)(F)F)cc3)n2)cc1`, for which the growth was 64.7% with SR leukemia; 69.5% with RPMI-8226 leukemia; 36% in the experiment on OVCAR-5 ovarian; -60.3% (active) in the experiment with OVCAR-4 ovarian; 79.5% with SK-OV-3 ovarian; 35.7% with IGROV1 ovarian. Also, the growth with OVCAR-3 ovarian was -61.1% (active); with HS 578T breast it was -8.2% (active); with NCI/ADR-RES ovarian it was 11.9%.
For the molecule `N#Cc1ccc(-c2nn(-c3ccc(C(=O)O)cc3)cc2CNc2ccc(Cl)cc2)cc1`, the growth with SR leukemia is 82.8%; with RPMI-8226 leukemia it was 66.4%; in the experiment on OVCAR-4 ovarian it was 85.2%; with SK-OV-3 ovarian, 123%; with IGROV1 ovarian it was 91.5%; in the experiment on OVCAR-3 ovarian, 70.3%. Further, in the experiment with NCI/ADR-RES ovarian, the growth is 67.7%.
For the molecule `COc1ccc(N(C)c2cc(C#N)nc3ccccc23)cc1N`, the growth was 19.9% in the experiment on RPMI-8226 leukemia; 14.1% with OVCAR-8 ovarian; 34.6% in the experiment on OVCAR-5 ovarian; 55% in the experiment on OVCAR-4 ovarian; 23.8% with SK-OV-3 ovarian; 17.1% in the experiment with IGROV1 ovarian. The growth in the experiment with OVCAR-3 ovarian was 7.72% (active); with HS 578T breast, 36.9%; with NCI/ADR-RES ovarian, -31.7% (active).

The values are drawn from PubChem BioAssay (NCI).
